# High-throughput results as filed in PubChem BioAssay.
# IDH1 R132H inh = inhibitors of human mutant IDH1 R132H. O75874. IDH1-R132H enzyme, NADPH consumption, diaphorase/resazurin fluorescence. Potency, µM (highest dose often 76.6 µM), actives largely listed as inhibitors. 390,000 tested, 0.093% active. AID 602179; note: nearly all actives have a fitted effect of over 65% in size
# Target sequence (O75874 whole entry R132H, stated change not applied): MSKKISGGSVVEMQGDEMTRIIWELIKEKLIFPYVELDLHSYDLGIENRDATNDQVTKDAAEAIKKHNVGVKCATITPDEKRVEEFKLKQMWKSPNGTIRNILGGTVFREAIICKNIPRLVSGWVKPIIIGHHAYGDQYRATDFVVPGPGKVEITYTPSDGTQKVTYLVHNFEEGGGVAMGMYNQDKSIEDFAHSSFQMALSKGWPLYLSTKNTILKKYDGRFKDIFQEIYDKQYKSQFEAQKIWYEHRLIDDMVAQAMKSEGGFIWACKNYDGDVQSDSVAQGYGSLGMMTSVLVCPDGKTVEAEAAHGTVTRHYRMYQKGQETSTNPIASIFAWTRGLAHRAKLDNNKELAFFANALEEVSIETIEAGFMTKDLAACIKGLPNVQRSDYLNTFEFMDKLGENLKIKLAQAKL
#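 IDH1-R132H (0.5 ug/mL dispensed) in pH 7.5 Tris buffer was preincubated 30 min with compound, then given a substrate mix of 0.016 mM NADPH and 2 mM alpha-KG for 80 min at room temperature; remaining NADPH was read by diaphorase/resazurin fluorescence.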
# HepG2 viability = counter-screen for TGF-b inhibitors: cytotoxicity in HepG2 cells; HepG2 CAGA-GFP viability, ATP luminescence, 18 h; 410,000 tested, 0.76% active; Potency, µM (series often up to 46.1 µM), usual class: cytotoxic; AID 588856
#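 HepG2 CAGA-GFP cells (1000/well, DMEM with 1% FBS) received compound, then TGF-beta at 500 pg/mL final, and were incubated 18 hours at 37 degrees C. Viability was read by CellTiter-Glo luminescence. Media-only wells were set as complete cell-killing and DMSO as no toxicity.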
# ATXN2 expr inh = ATXN2 expression inhibition; 360,000 tested, 0.72% active; AID 1745845; Potency, µM (top dose mostly 57 µM), usual class: inhibitors; HEK-293 ATXN2-luciferase reporter, luminescence, 24 h; note: nearly all actives have a fitted effect of over 55% in size
#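 qHTS (up to 57 uM final) was run with 24 h compound exposure of reporter cells at 37 °C. Each well was multiplexed: SteadyGlo luminescence measured ATXN2-luciferase expression after a fluorogenic Gly-Phe-AFC viability readout (25 uM final).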
# ATXN viability = reduces viability in counter-screen for ATXN expression inhibitors | S2 cells (HEK-293 line with an ATXN2-luciferase reporter) viability, CellTiter-Fluor protease fluorescence, 24 h | Potency, µM (doses to about 56.7 µM), most hits filed as cytotoxic | 400,000 tested, 0.49% active | AID 651635; note: nearly all actives have a fitted effect of over 40% in size
# LDHA block = LDHA (human) enzyme inhibition. 480,000 tested, 0.15% active. purified LDHA, NADH/diaphorase-resazurin fluorescence; stronger effect = lower value. P00338. activity change, % (values are at about 110 or 230 µM). AID 1347041; in the data active = activity change below about -30%; inconclusive = mostly about -25% to -30%
#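 LDH5 2 nM; NADH 0.06 mM, pyruvate 0.2 mM; 200 mM Tris pH 7.4, EDTA, Tween-20; 5 min RT. Detection: diaphorase 0.133 mg/mL + resazurin 37 µM, fluorescence ex540/em590 at 0 and 20 min; normalized to enzyme-free and DMSO wells.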
# TGFb inhibitor = TGF-b pathway inhibition; HepG2 CAGA-GFP TGF-b/SMAD3 reporter, GFP fluorescence, 18 h; TGF-beta stimulated, 500 pg/mL final; Potency, µM (series often up to 46.1 µM), most hits filed as inhibitors; 410,000 tested, 1.2% active; AID 588855; note: nearly all actives have a fitted effect of over 65% in size
#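 Cell-based qHTS in HEPG2 carrying a CAGA-GFP Smad reporter; compounds added before 500 pg/mL final TGF-beta, 18 h incubation at 37 degrees C, GFP fluorescence quantified per cell by imaging cytometry.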
# Numbers stand for hits; n = inactive; u = inconclusive; x = not tested or not shown; ! = not confirmed by another sample. An excerpt weighted towards active compounds, which were near 2.2% of everything screened. Unless noted, calls come from the whole dose curve; as a rule, active = well fitted curve in the direction sought with a large enough effect; inconclusive = small, poorly fitted or top-dose-only effect, or another doubt; inactive = no such curve, though single readings can be large; an effect the other way counts as inactive or inconclusive.
SMILES,IDH1 R132H inh,HepG2 viability,ATXN2 expr inh,ATXN viability,LDHA block,TGFb inhibitor
CS(=O)(=O)N1CCN(c2ccc(NC(=O)c3ccc(-c4ccc(Cl)cc4)o3)cc2)CC1,n,n,n,n,n,n
C=CCC[C@H](Cc1ccc(F)cc1)C(=O)OC[C@@H](NC(=O)[C@@H](CC=C)CC(=O)N(CCO)Cc1ccccc1)C(C)(C)C,n,n,u,20µM,n,u
CC1Sc2ccc(S(=O)(=O)N3CCC(C(=O)NCc4ccco4)CC3)cc2NC1=O (centres undefined),n,n,n,n,n,n
O=C(Nc1cccc(-c2cn3c(n2)SCC3)c1)c1ccc2c(c1)OCO2,n,n,n,x,n,n
CSc1ccccc1C(=O)Nc1c(C)cc(C)cc1C,x,x,x,x,-31.8,x
CN(C)c1ccc(/C=C/C=C2/SC(=S)N(c3ccccc3)C2=O)cc1,n,n,n,16µM,n,n
COc1ccc(NC(=O)CSc2nnc(-c3nonc3NC(C)=O)n2-c2ccccc2)cc1,n,n,n,n,n,n
O=C(O)CN1C(=O)/C(=C/c2ccc(N3CCCCC3)o2)SC1=S,10µM,n,x,u,n,n
c1nc(CCO[C@H]2CCCCO2)cc2cc3c(cc12)OCO3,n,n,11µM,n,n,n
O=C1C(Cl)=C(Nc2ccc(O)cc2)C(=O)c2ccccc21,n,5.6µM,16µM,16µM,n,u
Cc1ccc(Cc2nc3ccccc3nc2SCC(=O)N2CCCCC2C)cc1 (centres undefined),n,n,u,u,n,16µM
COc1ccc(/C=N/Nc2cc(C)nc(-n3nc(C)cc3C)n2)cc1,n,n,20µM,u,n,n
CCOc1ccc(CCNC(=O)Cn2c(-c3cccs3)cc3cc(F)ccc32)cc1OCC,n,n,22µM,11µM,n,u
c1ccc(Nc2cc(Nc3ccccc3)[nH]n2)cc1,n,10µM,n,u,n,16µM
O=C(Cn1c(=O)n(Cc2ccc(C(=O)NCc3ccc4c(c3)OCO4)cc2)c(=O)c2ccccc21)Nc1ccc(F)cc1F,n,n,n,n,n,n
Cc1ccc(Nc2c(-c3ccccc3O)nc3cnccn23)cc1,n,n,n,n,n,n
CCC1CSC(Nc2ccc(C(=O)/C=C/c3ccc(Br)cc3)cc2)=N1 (centres undefined),n,n,u,u,n,16µM
COc1ccc(CCN2CCCC(CN(C)C(=O)c3cc(C)oc3C)C2)cc1 (centres undefined),n,n,n,n,n,n
CCOC(=O)COc1ccc(S(=O)(=O)c2ccc(OCC(=O)OCC)cc2)cc1,n,13µM,n,n,n,n
Cc1nnc(NC(=O)c2ccc(S(=O)(=O)N(C)Cc3ccccc3)cc2)o1,n,n,n,u,n,n
S=C(Nc1ccc(Cl)c(Cl)c1)NC1CCN(Cc2ccccc2)CC1,n,11µM,u,x,n,u
Nc1cccc(NC(=O)CCC(=O)NCc2ccco2)c1,n,n,n,n,n,n
c1ccc(N2CCN(c3nc4cc5c(cc4s3)OCCO5)CC2)cc1,n,n,n,n,n,n
COc1ccc(C(C)=O)cc1CC1(C)C(=O)Nc2ccc(OC(F)(F)F)cc21 (centres undefined),x,n,n,n,n,n
CC(=O)c1cc2ccccc2o1,x,x,x,x,n,x
SMILES,IDH1 R132H inh,HepG2 viability,ATXN2 expr inh,ATXN viability,LDHA block,TGFb inhibitor
Cc1cccc(NC(=S)N(CCCN2CCCC2)Cc2cccn2Cc2ccc(Cl)cc2)c1,n,n,32µM,x,n,u
CC(=O)c1cccc(NC(=O)C2CCN(c3ncnc4c3nc3n4CCCCC3)CC2)c1,n,n,x,x,n,18µM
C=CCS/C(N)=N\N=C\c1c(O)ccc2ccccc12,n,n,n,n,n,7.9µM
Cn1c(NC2CCCCC2)cc(=O)n(C)c1=O,n,n,n,n,n,n
CCCCCCCCN1C(=O)[C@H](CC(=O)NCCc2ccccc2OC)C[C@@]2(C(=O)OCC)CCCC=C12,x,x,u,22.4µM,n,x
CCC(C)Sc1cccc(-c2nc3ccc(C)cn3c2NCc2ccccc2)c1 (centres undefined),n,11µM,u,u,n,10µM
CCOc1ccc(Nc2nc(Cc3nnc(SCC(=O)N(CC)CC)n3C)cs2)cc1,n,20µM,n,n,n,u
Cc1ccc(C)c(N/C(N)=N/c2nc(C)cc(C)n2)c1,n,n,n,n,n,n
COc1ccc2ccc3c(c2c1)N=CC1(O3)N(C)c2ccccc2C1(C)C (centres undefined),n,n,n,n,n,7.9µM
O=C1CCc2ccccc2N1Cc1ccccc1,n,n,n,n,n,u
CC1(C)Cc2ccccc2C(=NC(Cc2c[nH]c3ccccc23)C(=O)O)N1 (centres undefined),n,n,n,n,n,n
COC(=O)c1ccc2nc(C3CCCCC3)c(Cc3ccccc3C(F)(F)F)n2c1,x,n,u,u,n,22.4µM
COc1ccc(C(=O)/C=C/c2ccc(C)cc2)cc1OC,x,x,x,x,n,x
COc1ccc(Cl)cc1C(=O)Nc1ccc(CN2CCCCC2)cc1,n,n,u,u,n,n
COc1ccc(CC(N)c2csc(Nc3cc(Oc4ccccc4)ncn3)n2)cc1 (centres undefined),x,18µM,u,u,n,u
COCCCn1c(-c2ccc(S(=O)(=O)N3CCOCC3)cc2)csc1=Nc1ccccc1,n,n,31.6µM,u,n,n
CC(=O)C(=Nc1ccc(Cl)cc1Cl)NNc1cccc(Cl)c1,n,n,n,n,n,22.4µM
COc1cc(C(C)C)c(Oc2cnc(NC(CO)CO)nc2N)cc1I,x,x,24µM,x,x,x
COc1cccc(Oc2ccc(C(F)(F)F)cc2NC(=O)CN2C(=O)NC3(CCCC3)C2=O)c1,n,12.6µM,n,u,n,17.8µM
Oc1ccc(C[C@@H]2CNC(=S)N2CCCCC2CCCCC2)cc1,n,n,n,u,n,13µM
COc1ccc(S(=O)(=O)N2CCCCCC2)cc1C(=O)N(C)Cc1c(F)cccc1Cl,n,n,n,n,n,n
CC(C(=O)NCCS(=O)(=O)c1ccc(Br)cc1)S(=O)(=O)c1ccc(Cl)cc1 (centres undefined),n,n,n,n,-35,n
CSc1ncc(Cl)c(C(=O)Nc2c(C(=O)c3ccc(Cl)cc3)oc3ccccc23)n1,n,n,n,n,n,n
